A short description of test [1]: HepG2 liver cancer cell viability effects, profiling panel, resazurin fluorescence, 24 h, PK04 Diversity Set (AID 1172). Note: test concentration not given here. Particulars: higher = more signal. (Resazurin is reduced to fluorescent resorufin, in cell work by metabolically active cells.)
Test [2] in a line: basal S. cerevisiae growth modulation, no modifier, primary screen, OD600, strain BY4716, 24 h, basal condition (AID 1173). The note with it: OD600, 24 h, higher = more signal, called active from +8 up or from −8 down.
The nature of test [3]: MM1S myeloma cell viability, profiling panel, resazurin fluorescence, basal, 24 h, PK04 Diversity Set (AID 1174).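 Note: MM1S multiple myeloma cell line; test concentration not given here.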 The note with it: higher = more signal, called active from +8 up or from −8 down.
Test [4] addresses Dihydroorotate dehydrogenase (quinone), mitochondrial (Plasmodium falciparum (isolate 3D7)) (UniProt Q08210). As to the kind of experiment: PfDHODH enzyme inhibitors, primary screen, biochemical, C-terminal His tag, absorbance 600 nm (AID 1175).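 Note: recombinant parasite enzyme with a five histidine tag at its C terminus; test concentration not given here.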 Particulars: DCIP absorbance 600 nm, higher = more signal, called active from +8 up or from −8 down.
Test [5] in a line: P. aeruginosa biofilm formation inhibitors, primary screen, strain PAO1, LB-PBS medium, absorbance 600 nm (AID 1176). Note: test concentration not given here. Particulars: P. aeruginosa PAO1 growth/biofilm, A600, 12 h; higher = more signal.
Test [6] is described as follows: S. cerevisiae RM11-1a growth modifiers, primary screen, strain RM11-1a, OD600, basal, 24 h (AID 1177).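 Note: cultures grown under basal conditions with no added stressor; test concentration not given here.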 Particulars: OD600, 24 h, higher = more signal, called active from +8 up or from −8 down.
Test [7] in a line: E. coli acrAB mutant growth effects, primary screen, E. coli filamentation inducers, strain DRC39, OD650, 24 h (AID 1178).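 Note: growth measured as culture turbidity by optical density at 650 nm; test concentration not given here.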 Particulars: higher = more signal, called active from +8 up or from −8 down.
Test [8] can be described thus: E. coli acrAB mutant growth effects, primary screen, E. coli filamentation inducers, strain DRC39, OD650, 48 h (AID 1179).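 Note: screen aims at cell division blockers that make cells filament.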 Particulars: E. coli DRC39 delta-acrAB growth, higher = more signal, called active from +8 up or from −8 down.
Test [9] can be described thus: RPMI8226 myeloma cell viability, profiling panel, resazurin fluorescence, basal, 24 h, PK04 Diversity Set (AID 1180).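 Note: RPMI8826 multiple myeloma cell line at 5000 cells per well; test concentration not given here.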 Particulars: higher = more signal.
The target in test [10] is E3 ubiquitin-protein ligase XIAP (Homo sapiens) (UniProt P98170). As to the kind of experiment: XIAP binders, primary screen, biophysical, small-molecule microarray, fluorescence 635 nm (AID 1181).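 Note: score merges 667 nm emission and signal to noise over triplicate slides.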 Particulars: small-molecule microarray binding, higher = more signal.

Calls of active or inactive are those of the source. Unless noted, the rule behind the calls is not given here.

E3 ubiquitin-protein ligase XIAP (Homo sapiens), sequence (P98170 whole entry, looked up): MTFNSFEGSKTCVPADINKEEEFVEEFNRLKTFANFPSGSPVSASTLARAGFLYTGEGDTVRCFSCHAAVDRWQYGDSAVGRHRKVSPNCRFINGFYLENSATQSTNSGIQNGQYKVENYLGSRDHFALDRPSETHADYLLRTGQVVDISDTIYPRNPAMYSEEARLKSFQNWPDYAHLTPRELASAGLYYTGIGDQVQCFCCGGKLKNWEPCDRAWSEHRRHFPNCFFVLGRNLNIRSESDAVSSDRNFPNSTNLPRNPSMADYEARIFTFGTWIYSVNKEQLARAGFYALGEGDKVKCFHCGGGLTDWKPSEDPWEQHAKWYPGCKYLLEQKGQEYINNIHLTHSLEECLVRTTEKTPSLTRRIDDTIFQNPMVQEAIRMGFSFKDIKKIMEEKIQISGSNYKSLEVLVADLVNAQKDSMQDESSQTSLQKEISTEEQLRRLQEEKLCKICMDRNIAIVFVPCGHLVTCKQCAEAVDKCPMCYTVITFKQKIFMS
Dihydroorotate dehydrogenase (quinone), mitochondrial (Plasmodium falciparum (isolate 3D7)), sequence (Q08210 whole entry, looked up): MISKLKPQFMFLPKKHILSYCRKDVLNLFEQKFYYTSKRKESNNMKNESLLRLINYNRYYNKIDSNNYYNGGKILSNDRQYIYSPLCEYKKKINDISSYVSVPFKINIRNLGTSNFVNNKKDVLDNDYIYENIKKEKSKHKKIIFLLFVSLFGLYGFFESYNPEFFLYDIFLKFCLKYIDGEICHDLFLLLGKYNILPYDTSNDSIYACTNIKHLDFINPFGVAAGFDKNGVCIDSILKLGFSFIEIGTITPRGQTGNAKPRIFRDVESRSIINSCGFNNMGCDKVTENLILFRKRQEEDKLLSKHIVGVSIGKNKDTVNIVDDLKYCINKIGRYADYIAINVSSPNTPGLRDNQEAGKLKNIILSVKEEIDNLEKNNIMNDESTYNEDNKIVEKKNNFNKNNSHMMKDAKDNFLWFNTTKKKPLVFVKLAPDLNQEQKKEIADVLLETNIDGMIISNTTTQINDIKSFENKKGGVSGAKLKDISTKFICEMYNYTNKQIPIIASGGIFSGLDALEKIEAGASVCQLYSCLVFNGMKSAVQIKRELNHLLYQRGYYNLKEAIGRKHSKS

On to `COCC#Cc1ccc([C@@H]2N[C@H](C(=O)O)CC[C@H]2C)cc1`, for which the z-score in test [1] was -0.041; in test [2], -1.71 (inactive); in [3] it was 0.525 (inactive); in test [5], 0.143 (inactive); in test [6] it was -2.45 (inactive); in [7], 0.966 (inactive). For the same compound, the z-score in test [8] was -0.94 (inactive); in test [9] it was -0.293. Further, the values for the composite z-score in test [4] and in test [10] were -1.53 (inactive) and -0.416, respectively.
Consider `CC(C)CON=C1C[C@@H](O)[C@@H](O)[C@@H]2[C@@H]3C(=O)N(C(C)(C)C)C(=O)[C@@H]3CC[C@@H]12`, for which the z-score in test [1] was -0.685; in [2], -0.322 (inactive); in test [3], 0.4 (inactive); in test [5] it was 0.295 (inactive); in test [6], -0.492 (inactive); in [7] it was 0.796 (inactive). For the same compound, the z-score in test [8] was -1.13 (inactive); in [9], -0.463. The values for the composite z-score in test [4] and in test [10] were -1.88 (inactive) and -0.277, respectively.
In the case of `C=CC[C@@H]1C=CC(ON=C(C)C)[C@@H](CO)O1` (stereo not given in full), the z-score is -0.689 in test [1]; 0.381 (inactive) in test [2]; -0.389 (inactive) in [3]; -0.254 (inactive) in [5]; 1.1 (inactive) in [6]; 0.832 (inactive) in test [7]. The values for the z-score in [8] and in test [9] were -1.16 (inactive) and 0.283, respectively. Also, the results for the composite z-score in test [4] and in test [10] were 0.532 (inactive) and -0.267, respectively.
In the case of `CC(CCN1CCCCc2nc(C)c(C)cc21)=NOC[C@@H](O)[C@H]1O[C@@H]2OC(C)(C)O[C@@H]2[C@H]1O`, the z-score in [1] was -0.825; in test [2], -0.546 (inactive); in test [3] it was -1.03 (inactive); in test [5], 0.335 (inactive); in test [6], -0.382 (inactive); in test [7], 0.78 (inactive). Also, the z-score was -0.887 (inactive) in [8] and -0.216 in [9]. The figures for the composite z-score in [4] and in test [10] were -0.183 (inactive) and -0.0323, respectively.
On to `O=C1C2=CC[C@H]3C(=O)N(c4ccc(F)cc4F)C(=O)[C@H]3[C@H]2[C@H](O)[C@@H]2O[C@H]12`, for which the z-score is 0.0059 in [1]; -0.448 (inactive) in test [2]; -0.874 (inactive) in [3]; -0.307 (inactive) in test [5]; -0.592 (inactive) in [6]; -0.401 (inactive) in test [7]. The z-score in test [8] is -0.0889 (inactive); in test [9], -0.035. Besides, the values for the composite z-score in [4] and in [10] were -0.166 (inactive) and 0.104, respectively.
With `CC(=O)OC[C@H]1O[C@H](CC=NO[C@@H](C)c2cn([C@H](CO)Cc3ccccc3)nn2)C=C[C@@H]1OC(C)=O`, the z-score in test [1] is -0.462; in [2], -0.305 (inactive); in test [3], 0.0157 (inactive); in test [5], -0.88 (inactive); in [6] it was -0.793 (inactive); in test [7], -0.645 (inactive). Also, the z-score in test [8] is -1.36 (inactive); in [9], 0.205. Besides, the figures for the composite z-score in test [4] and in [10] were -2.87 (inactive) and -0.434, respectively.
As to `OC[C@H]1O[C@H](C#Cc2ccccc2)C=C[C@@H]1O`, the z-score is -0.0313 in [1]; -2.6 (inactive) in test [2]; -0.323 (inactive) in [3]; 0.298 (inactive) in test [5]; -0.353 (inactive) in test [6]; 0.953 (inactive) in test [7]. The z-score in test [8] is 0.626 (inactive); in [9], 0.226. For the same compound, the composite z-score in test [4] was -0.249 (inactive); in [10] it was -0.184.
For the compound `CCOC(=O)[C@H](Cc1ccccc1)NC(=O)CCC1CC(OC(=O)NCc2cccc3ccccc23)CC2(CCCC(COC(=O)NCCc3ccc(Cl)cc3)O2)O1` (stereo not given in full), the z-score in test [1] was 0.723; in test [2], -1.24 (inactive); in [3], 0.768 (inactive); in [5], 0.32 (inactive); in [6], -0.424 (inactive); in [7], -0.178 (inactive). In addition, the z-score is -0.907 (inactive) in [8] and 1.45 in [9]. The composite z-score in test [4] is -0.617 (inactive); in test [10], 0.165.
For `CC(CCN1CCCc2nc(C)c(C)cc21)=NOC[C@@H](O)COCc1ccco1`, the z-score was 0.365 in [1]; 0.657 (inactive) in [2]; 0.107 (inactive) in [3]; 1.24 (inactive) in test [5]; -0.349 (inactive) in test [6]; 0.557 (inactive) in test [7]. The figures for the z-score in test [8] and in test [9] were 0.948 (inactive) and 0.592, respectively. Also, the composite z-score is -0.697 (inactive) in test [4] and 2.53 in test [10].
`C=CC[C@@H]1C=C[C@H](ON=C[C@@H](NS(=O)(=O)c2ccc(C)cc2)[C@H](C)C=CCC(=O)OC)[C@@H](CO)O1`: the z-score in test [1] was -0.71; in test [2], 0.071 (inactive); in test [3] it was -0.681 (inactive); in test [5] it was 0.0525 (inactive); in test [6], -0.0257 (inactive); in [7], -0.251 (inactive). The z-score in test [8] is 0.119 (inactive); in test [9], -0.422. For the same compound, the composite z-score is -0.383 (inactive) in [4] and -0.231 in test [10].
As to `O=C1[C@H]2[C@H]3[C@H](O)[C@H](O)CC(=NOC[C@@H](O)COCc4ccco4)[C@@H]3CC[C@H]2C(=O)N1c1cccc(Oc2ccccc2)c1`, the z-score in test [1] was 0.928; in [2], -0.378 (inactive); in test [3] it was 0.25 (inactive); in test [5] it was -0.389 (inactive); in test [6] it was -1 (inactive); in [7] it was -0.25 (inactive). In addition, the z-score in test [8] is -1.28 (inactive); in [9], 0.0789. For the same compound, the composite z-score in test [4] is 0.295 (inactive); in [10], 0.1.
`CO[C@H]1COC(=O)CC=C[C@H](C)[C@H](OC)COC(=O)[C@@H](C)NC(=O)CC=C[C@@H]1C`: the z-score in [1] is 0.664; in test [2] it was -1.17 (inactive); in test [3] it was 0.623 (inactive); in test [5] it was -0.467 (inactive); in test [6], -1.22 (inactive); in test [7], 0.124 (inactive). Besides, the z-score is -0.0133 (inactive) in test [8] and 0.379 in test [9]. The figures for the composite z-score in test [4] and in test [10] were -0.498 (inactive) and 0.0399, respectively.
For the compound `COc1ccc2c(c1)O[C@@H](c1cccc(C(F)(F)F)c1)[C@H](O)C2=O`, the z-score is 0.669 in test [1]; -14.3 (active) in test [2]; -0.104 (inactive) in test [3]; 0.699 (inactive) in [5]; -1.04 (inactive) in test [6]; 1.23 (inactive) in test [7]. Also, the z-score in test [8] was 1.34 (inactive); in test [9] it was 0.8. Also, the composite z-score in [4] was -0.445 (inactive); in test [10], 0.0223.

The values are drawn from PubChem BioAssay.
